# Test results: article PMC5540273 (PLoS ONE, 2017)
# System: MKNK2
# Settings: concentration: 1 μM, replicates: in singlicate; n = 1
# 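Also: KINOMEscan kinase panel screen.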
row,Structure (SMILES),%Inh
1,CN(c1ccc2c(c1)nc(NCc1ccccc1)n2C)c1ccnc(Nc2ccc(CS(C)(=O)=O)cc2)n1.Cl [GW811603],43%
2,CCOc1nccc(-c2c(-c3ccc(F)cc3)ncn2C2CCNCC2)n1 [SB-249175],46%
3,CC(C)(C)c1ccc(C(=O)Nc2cn3cc(-n4ccnc4)ccc3n2)cc1,0%
4,CNc1nccc(-c2ccc3c(N)n[nH]c3c2)n1 [GSK2206003],97.9%

# System: T1, MLCK
# T1 construct: gene MYLK3
# Settings: concentration: 1 μM, replicates: in singlicate; n = 1
row,Structure (SMILES),%Inh
1,CN1CCN(Cc2ccc(NC(=O)Nc3ccc(N(C)c4ccnc(Nc5ccc(CS(C)(=O)=O)cc5)n4)cc3)cc2)CC1.Cl [GW827654],26%
2,COc1ccc(C)c(Nc2ccnc(Nc3ccc(-c4cnc[nH]4)cc3)n2)c1.Cl [GW784041],0%
3,Cc1ccc(NC(=O)c2ccnc(N3CCCCC3)c2)cc1-c1ccc(C(=O)NCC2CC2)cc1 [GW775610],0%
4,CC(C)NCC(Cc1ccccc1)NC(=O)c1cc(Br)c(-c2ccnc3[nH]ccc23)s1.Cl.Cl (stereo not shown) [GSK1383281],13%
5,N#Cc1cnc2cc(-c3cnc(CNCCN4CCOCC4)s3)ccc2c1Nc1ccc(Oc2ccccc2)cc1 [GW664114],0%
6,O=C1NC(=O)C(c2ccccc2Cl)=C1Nc1cccc(Cl)c1 [SB-342409],3%
7,COc1cc(Nc2ccnc3cc(-c4ccncc4)ccc23)cc(OC)c1OC.Cl [GW494610],0%
8,O=C(Nc1n[nH]c2nc(-c3cccc(O)c3)ccc12)C1CC1 [SB-711805],94.5%
9,COC(=O)Nc1nc2ccc(Oc3ccc(NC(=O)Nc4cc(C(F)(F)F)ccc4F)cc3)cc2[nH]1.Cl [GW654607],0%
